Source: PubChem BioAssay (NCATS)
Results filed as inconclusive are left out. Where a call stands in place of a potency, no number is given. Calls of active or inactive are those of the source. Calls come from the whole dose curve; as a rule, active = well fitted inhibition curve with a large enough effect; inconclusive = small, poorly fitted or top-dose-only effect; inactive = no such curve, though single readings can be large or run the other way.

Each molecule was assayed against Protein phosphatase 1D (Homo sapiens) (UniProt O15297) (assay: RapidFire Mass Spectrometry qHTS Assay for Modulators of WT P53-Induced Phosphatase 1 (WIP1) (AID 1347424)). Settings: WIP1 dephosphorylation of phosphopeptide, RapidFire MS; series mostly up to 63 µM.
From the text: Assay Provider (PI): Nathan Coussens Ph. D.
National Center for Advancing Translational Sciences (NCATS), Rockville, MD
National Institute of Health (NIH), Bethesda, Maryland
WT P53-Induced Phosphatase 1 (WIP1) is a member of the magnesium-dependent serine/threonine protein phosphatase (PPM) family and is induced by P53 in response to DNA damage. In several human cancers, the WIP1 protein is overexpressed, which is generally associated with a worse prognosis. Although WIP1 is an attractive therapeutic target, no potent, selective, and bioactive small-molecule modulator with favorable pharmacokinetics has been reported. Phosphatase enzymes are among the most challenging targets for small molecules because of the difficulty of achieving both modulator selectivity and bioavailability. Another major obstacle has been the availability of robust and physiologically relevant phosphatase assays that are suitable for high-throughput screening.
Here, we describe two orthogonal biochemical WIP1 activity assays that utilize phosphopeptides from native WIP1 substrates. We optimized a RapidFire MS assay to quantify the enzymatically dephosphorylated peptide reaction product in a 384-well format. Additionally, a redshifted Rhodamine-PBP fluorescence assay was optimized in a 1,536-well format to enable real-time WIP1 activity measurements through the detection of the orthogonal reaction product, Pi. We validated these two optimized assays by quantitative high-throughput screening against the National Center for Advancing Translational Sciences (NCATS) Pharmaceutical Collection and used secondary assays to confirm and evaluate inhibitors identified in the primary screen.
SEQUENCE No. (e.g., 1, 2, 3, etc.); […] (e.g., Cells, Incubation, Reagent, etc.); VALUE; DESCRIPTION
1; Reagent; 50 uL; dispensed assay buffer: 0.1% formic acid in water (10 uL : 40 uL) solution in column 1
3; Library Compounds; 63 nL; library compounds in DMSO, columns 3-24
4; Control Compounds; 63 nL; DMSO in wells I-P, columns 1-2, GSK830371 (10 uM, final) in wells A-H, column 2
5; Time; 1 hr; incubation
6; Substrate; 2 uL; VEPPL-pS-QETFS (10 uM) in assay buffer, column 2-24
7; Time; 5 min; incubation
8; Reagent; 2 uL; 0.5% formic acid in water, columns 2-24
9; Reagent; 38 uL; VEPPL-S-QETF*S in 0.1% formic acid, columns 2-24
10; Detection; mass spec; RapidFire mass spectrometry
NOTES (numbers refer to sequence above)
1, 2, 6; dispensed reagent in White Nunc 384-well PP microplates (264573); assay buffer: 50 mM Tris-HCl pH 7.5, 30 mM MgCl2, 1 mM TCEP, 0.1 mM EGTA, 75 ug/mL BSA.
2, 6, 8, 9; Dispensed with BioRaptr (Beckman Coulter)
2, 6, 9; Final concentrations: 10 nM WIP1; 2 uM VEPPL-pS-QETFS; 1 uM VEFFL-S-QETF*S
3 & 4; Kalypsys Pintool transfer (Wako USA), Tip wash sequence: water, DMSO, methanol, 20 sec vacuum dry.
5 & 7; incubation at room temperature
10; RapidFire mass spectrometry read using the Agilent RapidFire 360 (Clausse, 2019)
Clausse V, et al. Physiologically relevant orthogonal assay for the discovery of small-molecule modulators of WIP1 […] in high-throughput screens. J Biol Chem. 2019, 294(46): 17654-17668. doi:10.1074/jbc.RA119.010201
Potency is the fitted concentration of half-maximal effect.

Protein phosphatase 1D (Homo sapiens), sequence (O15297 whole entry, looked up): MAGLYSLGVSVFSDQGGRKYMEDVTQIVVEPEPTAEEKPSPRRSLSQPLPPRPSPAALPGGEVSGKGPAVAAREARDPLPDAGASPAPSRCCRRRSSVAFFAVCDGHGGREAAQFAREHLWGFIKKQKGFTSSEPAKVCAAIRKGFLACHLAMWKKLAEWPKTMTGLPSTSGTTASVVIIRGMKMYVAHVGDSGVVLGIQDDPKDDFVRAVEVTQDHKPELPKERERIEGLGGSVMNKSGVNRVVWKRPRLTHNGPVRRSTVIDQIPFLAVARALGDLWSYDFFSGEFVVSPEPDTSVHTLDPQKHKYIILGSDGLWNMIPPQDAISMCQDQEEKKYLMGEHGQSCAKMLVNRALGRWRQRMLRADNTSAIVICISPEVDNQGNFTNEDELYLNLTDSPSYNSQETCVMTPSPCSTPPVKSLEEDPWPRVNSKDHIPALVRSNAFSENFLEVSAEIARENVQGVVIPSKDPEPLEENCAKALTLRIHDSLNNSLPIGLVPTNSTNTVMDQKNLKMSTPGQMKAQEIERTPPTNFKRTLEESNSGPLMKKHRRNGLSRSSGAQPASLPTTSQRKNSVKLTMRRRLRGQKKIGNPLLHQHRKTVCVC

Compound	Potency
OC1C(O)C(O)C(O)C(O)C1O (stereo not given)	inactive
C/C=C/c1ccc(O)c(OC)c1	inactive
C#C[C@]1(O)CC[C@H]2[C@@H]3CCC4=Cc5oncc5C[C@]4(C)[C@H]3CC[C@@]21C	inactive
OCc1ccccn1	inactive
NCc1ccccc1Sc1ccccc1CO	inactive
CCc1oc2ccccc2c1C(=O)c1cc(I)c(O)c(I)c1	3.55 µM (active)
CCNC(=O)NCc1cccc(Cl)c1	inactive
CCCCN1C[C@H](O)[C@@H](O)[C@H](O)[C@H]1CO	inactive
Cc1ncc(CO)c(C=O)c1O	inactive
C=C[C@@]1(C)CC(=O)[C@]2(O)[C@@]3(C)[C@@H](O)CCC(C)(C)[C@@H]3[C@H](O)[C@H](OC(C)=O)[C@@]2(C)O1	inactive
C#C[C@]1(O)CC[C@H]2[C@@H]3CCc4cc(OC)ccc4[C@H]3CC[C@@]21C	inactive
Cc1ccccc1OCC(O)CO (stereo not given)	inactive
NC(=S)N/N=C/c1cccnc1	inactive
O=C(O)P(=O)(O)O	inactive
CCOc1ccccc1OCCN[C@H](C)Cc1ccc(OC)c(S(N)(=O)=O)c1	inactive
NC(=O)n1c(O)c(C(=O)c2cccs2)c2cc(Cl)ccc21	inactive
O=C(c1ccc(F)cc1)C1CCN(CCn2c(=S)[nH]c3ccccc3c2=O)CC1	inactive
c1ccc(-c2nc[nH]c2-c2ccccc2)cc1	inactive
O=C1OC(CN2CCOCC2)CN1/N=C/c1ccc([N+](=O)[O-])o1 (stereo not given)	inactive
Cc1cc(-c2ccccc2)nnc1NCCN1CCOCC1	inactive

Compound	Potency
Nc1nc(Cl)nc2c1ncn2[C@@H]1O[C@H](CO)[C@@H](O)[C@@H]1F	inactive
Cc1cc(C)cc(OCC2CNC(=O)O2)c1 (stereo not given)	inactive
CNCCc1ccccn1	inactive
FC1(F)C(F)(F)C(F)(F)C2(F)C(F)(F)C(F)(F)C(F)(F)C(F)(F)C2(F)C1(F)F (stereo not given)	inactive
CC(C)n1c(/C=C/[C@@H](O)C[C@@H](O)CC(=O)O)c(-c2ccc(F)cc2)c2ccccc21	inactive
C=C1c2cccc(O)c2C(O)=C2C(=O)[C@]3(O)C(O)=C(C(N)=O)C(=O)[C@@H](N(C)C)[C@@H]3[C@@H](O)[C@H]12	28.2 µM (active)
CCCCC(CC)CN1CN(CC(CC)CCCC)CC(C)(N)C1 (stereo not given)	inactive
COP(=O)(OC)OC(c1ccc(Cl)cc1)P(=O)(OC)OC (stereo not given)	inactive
COc1ccc(S(=O)(=O)N2c3ccc(Cl)cc3[C@@](O)(c3ccccc3Cl)[C@H]2C(=O)N2CCC[C@@H]2C(N)=O)cc1OC	inactive
CCN(CC)CCOc1ccccc1C(=O)CCc1ccccc1	inactive
Cc1cccc(C)c1NC(=O)CN1CCCCCC1	inactive
Cc1cc(CC(=O)O)c(C)n1-c1ccc(Cl)cc1	inactive
Oc1ccc(Cl)cc1Cc1cc(Cl)ccc1O	22.4 µM (active)
Cc1cn([C@H]2C[C@H](F)[C@@H](CO)O2)c(=O)[nH]c1=O	inactive
CCCCCCCC/C=C\CCCCCCCCN	inactive
CCCN(CCc1cccs1)[C@H]1CCc2c(O)cccc2C1	inactive
CN(C)CCC[C@@]1(c2ccc(F)cc2)OCc2cc(C#N)ccc21	inactive
C[C@H]1O[C@@H](O[C@H]2CC[C@@]3(C)[C@H](CC[C@@H]4[C@@H]3C[C@@H](O)[C@]3(C)[C@@H](C5=CC(=O)OC5)CC[C@]43O)C2)C[C@H](O)[C@@H]1O[C@H]1C[C@H](O)[C@H](O[C@H]2C[C@H](O)[C@H](O[C@@H]3O[C@H](CO)[C@@H](O)[C@H](O)[C@H]3O)[C@@H](C)O2)[C@@H](C)O1	inactive
CC(=O)Nc1ccc(S(=O)(=O)Nc2ccc([N+](=O)[O-])cc2)cc1	inactive
Cc1ccc(O)c([C@H](CCN(C(C)C)C(C)C)c2ccccc2)c1	inactive
